Experimental data reported in PubChem BioAssay (NCATS).
Records with an inconclusive call do not appear. Entries that show only a call come without a potency. Unmarked numbers belong to inactive results. Calls of active or inactive are those of the source. The call rests on the fitted dose curve; in most records, active means well fitted curve in the direction sought with a large enough effect; inconclusive means small, poorly fitted or top-dose-only effect, or another doubt; inactive means no such curve, though single readings can be large; an effect the other way counts as inactive or inconclusive.

Key:
[1] = tested on: C33A; experiment: Primary qHTS to identify gynecologic anti-cancer compounds using libraries of approved drugs and bioactive compounds (AID 1345084); settings: Gynecologic cancer cell panel viability, ATPlite luminescence, 48 h; series mostly up to 57.5 µM; further: nearly all actives have a fitted effect of over 55% in size
How it was run: (§1)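 Luminescence from the ATPlite ATP-monitoring reagent indicates viable cell number; lower signal means cytotoxicity. Cells received compound 16 h after seeding and were exposed for 48 h across five concentrations.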

[2] = tested on: CASKI; experiment: as above; settings: Gynecologic cancer cell panel viability, ATPlite luminescence, 48 h; series mostly up to 57.5 µM
How it was run: as §1

[3] = tested on: Es-2; experiment: as above; settings: Gynecologic cancer cell panel viability, ATPlite luminescence, 48 h; series mostly up to 57.5 µM
How it was run: as §1

[4] = tested on: HeLa; experiment: as above; settings: Gynecologic cancer cell panel viability, ATPlite luminescence, 48 h; series mostly up to 57.5 µM
How it was run: as §1

[5] = tested on: Hek293T; experiment: as above; settings: Gynecologic cancer cell panel viability, ATPlite luminescence, 48 h, control line for the selectivity index; series mostly up to 57.5 µM
How it was run: as §1

[6] = tested on: JEG-3; experiment: as above; settings: Gynecologic cancer cell panel viability, ATPlite luminescence, 48 h; series mostly up to 57.5 µM
How it was run: as §1

[7] = tested on: OV90; experiment: as above; settings: Gynecologic cancer cell panel viability, ATPlite luminescence, 48 h; series mostly up to 57.5 µM
How it was run: as §1

[8] = tested on: PA-1; experiment: as above; settings: Gynecologic cancer cell panel viability, ATPlite luminescence, 48 h; series mostly up to 57.5 µM
How it was run: as §1

[9] = tested on: Tov-21-G; experiment: as above; settings: Gynecologic cancer cell panel viability, ATPlite luminescence, 48 h; series mostly up to 57.5 µM
How it was run: as §1

[10] = tested on: Tov112D; experiment: as above; settings: Gynecologic cancer cell panel viability, ATPlite luminescence, 48 h; series mostly up to 57.5 µM
How it was run: as §1

[11] = tested on: SKOV3; experiment: as above; settings: Gynecologic cancer cell panel viability, ATPlite luminescence, 48 h; series mostly up to 57.5 µM
How it was run: as §1

[12] = qHTS assay to identify inhibitors of the type 1 interferon - major histocompatibility complex class I in skeletal muscle: Counter screen cell viability and HiBit confirmation (AID 1347412); settings: iHSKM muscle cells + IFN-b, HiBiT or CellTiter-Glo, 24 h; further: nearly all actives have a fitted effect of over 60% in size
How it was run: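 CRISPR HLA-B*08:01-HiBit immortalized human myoblasts (C25cl48) stimulated with 4 ng/ml IFN-beta and compounds (12-point 1:3, top 46 uM final) for 24 h at 37 C. Duplicate plates read by HiBit lytic luminescence or CellTiter Glo ATP.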
Potency means the concentration at half of the fitted maximal effect.

Structure (SMILES)	Potency [1]	Potency [2]	Potency [3]	Potency [4]	Potency [5]	Potency [6]	Potency [7]	Potency [8]	Potency [9]	Potency [10]	Potency [11]	Potency ([12]; HiBiT)	activity change, negative = inhibition ([12]; Viability, at 45.9 µM (top of the series)) [%]
O=C(O)CCCCCC[C@H]1C(=O)NC(=O)N1CC[C@@H](O)C1CCCCC1	inactive	inactive	inactive	inactive	inactive	inactive	inactive	inactive	inactive	inactive			
COc1c(Nc2ncc(Cl)c(N[C@H]3[C@@H](C(N)=O)[C@@H]4C=C[C@H]3C4)n2)ccc2c1CC[C@@H](N1CCOCC1)CC2	inactive	inactive	inactive	inactive	inactive	inactive	inactive	inactive	inactive	inactive			
CCOC(=O)C(CCc1ccccc1)NC(C)C(=O)N1C(=O)N(C)CC1C(=O)O (centres undefined)	inactive	inactive	inactive	inactive	inactive	inactive	inactive		inactive	inactive	inactive		
CN(CCc1ccc(Nc2ncc(-c3cccnc3)s2)cc1)Cc1ccccc1	inactive	inactive	inactive	inactive	inactive	inactive	inactive		inactive	inactive			
COC(=O)C1(C)CCC2(C(=O)O)CCC3(C)C(=CCC4C5(C)CC(O)C(OC6OCC(O)C(O)C6O)C(C)(CO)C5CCC43C)C2C1 (centres undefined)	inactive	inactive	inactive	inactive	inactive	inactive	inactive	inactive	inactive	inactive	inactive		
CC(C)=CCC/C(C)=C/CO[C@@H]1O[C@H](CO)[C@@H](O)[C@H](O)[C@H]1O	inactive	inactive	inactive	inactive	inactive	inactive	inactive	inactive	inactive	inactive			
Cc1ccc([N+](=O)[O-])cc1S(=O)(=O)N(C)/N=C/c1cnc2ccc(Br)cn12	316 nM (active)	316 nM (active)	398 nM (active)	316 nM (active)	316 nM (active)			199 nM (active)		355 nM (active)		49.7 nM (active)	-5.21
C[C@@H]1O[C@@H](O[C@H]2[C@@H]3C=CO[C@@H](O[C@@H]4O[C@H](CO)[C@@H](O)[C@H](O)[C@H]4O)[C@@H]3[C@@]3(CO)O[C@@H]23)[C@H](OC(=O)/C=C/c2ccccc2)[C@H](O)[C@H]1O	inactive	inactive	inactive	inactive	inactive	inactive	inactive	inactive	inactive	inactive			
CC1=CCC2C(C)(C)CCC[C@]2(C)[C@@]12CC[C@](C)(CC(=O)O)O2 (some centres undefined)	inactive	inactive	inactive	inactive	inactive	inactive	inactive	inactive	inactive	inactive			
C[C@@H]1CC[C@]2(C(=O)O[C@@H]3O[C@H](CO)[C@@H](O)[C@H](O)[C@H]3O)CC[C@]3(C)C(=CCC4[C@@]5(C)C[C@@H](O)[C@H](O)[C@](C)(C(=O)O)C5CC[C@]43C)[C@@H]2[C@]1(C)O (some centres undefined)	inactive	inactive	inactive	inactive	inactive	inactive	inactive		inactive	inactive	inactive		
CC(=O)N1CCN(Cc2ccc([C@H](C)Nc3nccc(N4C(=O)OC[C@@H]4C(C)C)n3)cc2)CC1	inactive	inactive	inactive	inactive	inactive		inactive		inactive	inactive	inactive		
Cc1cc(C)c(CNC(=O)c2cc(-c3ccc(CN4CCOCC4)cc3)cc3c2cnn3C2CCCC2)c(=O)[nH]1	inactive	inactive	inactive	inactive	inactive	inactive	inactive	inactive	inactive	inactive			
Cc1cc(NC(=O)Nc2ccc(F)c(F)c2)n(-c2ccccc2)n1	inactive	inactive	inactive	inactive	inactive	inactive	inactive	inactive	inactive	inactive			
CC1C(=O)OCC2=CCN3CCC(OC(=O)C(C)(O)C1(C)O)C23 (centres undefined)	inactive	inactive	inactive	inactive	inactive	inactive	inactive	inactive	inactive	inactive	inactive		
